Measurements as given in the supplement of paper PMC10338343.
± gives the standard deviation.

What was measured:
[1] = test system: MILI (PIWIL2) piRISC loaded with piRNA #1 (26 nt); experiment: pre-steady-state target cleavage rate (min^-1); guide: piRNA #1 5'p-UGAGGUAGUAGGUUGUAUAGUAUCCA; higher = faster piRNA-guided slicing of the target; details: auxiliary factor: 500 nM mouse GTSF1
Summary of the method: (§1)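 The pre-steady-state cleavage rate was calculated from a burst-and-steady-state fit. Data came from Cleave-'n-Seq, in which […] transcribed, DNA-blocked target RNA library was mixed with 1 nM active affinity-purified piRISC carrying one synthetic guide, with or without 500 nM GTSF1 partner protein, in HEPES–potassium acetate buffer at 33 °C for 0–8 or 0–960 min. Uncleaved targets were sequenced and normalised to depth and to weakly complementary targets, three trials were pooled, and k3 was capped at 0.0001 min^-1.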

[2] = test system: EfPiwi piRISC loaded with piRNA #1 (26 nt); experiment: pre-steady-state target cleavage rate (min^-1); auxiliary factor: 500 nM Ephydatia muelleri Gtsf1; guide: piRNA #1 5'p-UGAGGUAGUAGGUUGUAUAGUAUCCA; higher = faster piRNA-guided slicing of the target
Summary of the method: as §1

[3] = test system: MILI (PIWIL2) piRISC loaded with L1MC piRNA (26 nt); experiment: pre-steady-state target cleavage rate (min^-1); guide: L1MC piRNA 5'p-UAACUAAAUACUAUGCAAGCUGUAGG; MIWI and MILI are mouse PIWI proteins and EfPiwi is from a freshwater sponge; tags in brackets are library labels; higher = faster piRNA-guided slicing of the target; details: auxiliary factor: 500 nM mouse GTSF1
Summary of the method: as §1

In the case of GGAGACGAUUCUAUACAUCCUACUACCUCA, the “pre-steady-state target cleavage rate” value [1] is reported as 0.267 ± 0.018 and the “pre-steady-state target cleavage rate” value [2] is reported as 0.00332 ± 0.0024.

In the case of GGAGUGGAUACUCAUACAACCUACUACCUCA, the “pre-steady-state target cleavage rate” value [1] is reported as 0.161 ± 0.012 and the “pre-steady-state target cleavage rate” value [2] is reported as 0.0153 ± 0.0069.

In the case of GGAGACCAUACUAUACAACCUACUUACCUCA, the “pre-steady-state target cleavage rate” value [1] is reported as 0.175 ± 0.017 and the “pre-steady-state target cleavage rate” value [2] is reported as 0.00697 ± 0.0031.

GGAGACCAUACUAUACAUCCUACUACCUCA was tested, and the “pre-steady-state target cleavage rate” value [1] was 0.302 ± 0.025 and the “pre-steady-state target cleavage rate” value [2] was 0.00918 ± 0.0027.

For GGAGACCUAUCCAUACAACCUACUACCUCA, the “pre-steady-state target cleavage rate” value [1] was 0.0836 ± 0.016 and the “pre-steady-state target cleavage rate” value [2] was 0.0212 ± 0.01.

With GGAGACGAUACUAUUCAAGCUACUACCUCA the “pre-steady-state target cleavage rate” value [1] was 0.23 ± 0.015 and the “pre-steady-state target cleavage rate” value [2] was 0.00454 ± 0.002.

GGAGACCUAACUAUACAACCUACGACCUCA was tested, and the “pre-steady-state target cleavage rate” value [1] was 0.129 ± 0.027 and the “pre-steady-state target cleavage rate” value [2] was 0.00261 ± 0.0025.

With “GGAGACGAUACUAUACAACCUACUACCUCC [g2:g24:cont:t1C]” the “pre-steady-state target cleavage rate” value [1] was 0.182 ± 0.014 and the “pre-steady-state target cleavage rate” value [2] was 0.0508 ± 0.017.

In the case of GGAGAGGUAUCUAUACAACCUACUACCUCA, the “pre-steady-state target cleavage rate” value [1] is reported as 0.0739 ± 0.0068 and the “pre-steady-state target cleavage rate” value [2] is reported as 0.0113 ± 0.0061.

With GGAGUGGAUACUAUUCAAGCUACUACCUCA the “pre-steady-state target cleavage rate” value [1] was 0.221 ± 0.013 and the “pre-steady-state target cleavage rate” value [2] was 0.0053 ± 0.0025.

For GGAGAGGAUACUAUACAACCUACACCUCA, the “pre-steady-state target cleavage rate” value [1] was 0.00718 ± 0.0031 and the “pre-steady-state target cleavage rate” value [2] was 0.00361 ± 0.002.

For GGAGUGGAUACUAAACAACCUACUACCACA, the “pre-steady-state target cleavage rate” value [1] was 0.113 ± 0.011 and the “pre-steady-state target cleavage rate” value [2] was 0.003 ± 0.0021.

In the case of GGAGACCAUACUAUCAACCUACUACCUCA, the “pre-steady-state target cleavage rate” value [1] is reported as 0.199 ± 0.022 and the “pre-steady-state target cleavage rate” value [2] is reported as 0.0101 ± 0.005.

In the case of GGAGUGGAUACUAUACAACCCACUACCUCA, the “pre-steady-state target cleavage rate” value [1] is reported as 0.0174 ± 0.0024 and the “pre-steady-state target cleavage rate” value [2] is reported as 0.00487 ± 0.0019.

In the case of GGAGUGGAUACUAUACAAGCUUCUACCUCA, the “pre-steady-state target cleavage rate” value [1] is reported as 0.0391 ± 0.0037 and the “pre-steady-state target cleavage rate” value [2] is reported as 0.00507 ± 0.0021.

For GGAGAGCAUACUUUACAACCUACUACCUCA, the “pre-steady-state target cleavage rate” value [1] was 0.138 ± 0.01 and the “pre-steady-state target cleavage rate” value [2] was 0.0083 ± 0.0045.

With GGAGAGGAUGCUAUACAACCUACUACCUCA the “pre-steady-state target cleavage rate” value [1] was 0.151 ± 0.018 and the “pre-steady-state target cleavage rate” value [2] was 0.00971 ± 0.006.

In the case of GGAGAGCAUACUAUACAACCAACUACCUCA, the “pre-steady-state target cleavage rate” value [1] is reported as 0.00634 ± 0.0024 and the “pre-steady-state target cleavage rate” value [2] is reported as 0.00434 ± 0.0022.

GGAGUGUAUACUAUACAACCUACUACCUCA was tested, and the “pre-steady-state target cleavage rate” value [1] was 0.167 ± 0.0094 and the “pre-steady-state target cleavage rate” value [2] was 0.0133 ± 0.0057.

GGAGACCUAUCGAUACAACCUACUACCUCA was tested, and the “pre-steady-state target cleavage rate” value [2] was 0.0102 ± 0.0056.

With GGAGACCUAACGUAUACAACCUACUACCUCA the “pre-steady-state target cleavage rate” value [2] was 0.0505 ± 0.021.

In the case of GGAGUGGAUACUAUACAAACCUACUACCUCA, the “pre-steady-state target cleavage rate” value [2] is reported as 0.0643 ± 0.023.

In the case of GGAGUGGAAACUAUACAACCAACUACCUCA, the “pre-steady-state target cleavage rate” value [2] is reported as 0.0049 ± 0.0032.

For GGAGACCAUACUAUACAAGCCUACUACCUCA, the “pre-steady-state target cleavage rate” value [2] was 0.00453 ± 0.0032.

In the case of GGAGACCUUACUAUACAACCACUACCUCA, the “pre-steady-state target cleavage rate” value [2] is reported as 0.0103 ± 0.0057.

With GGAGACCUAUGAUAUGUACCCACUACCUCA the “pre-steady-state target cleavage rate” value [2] was less than 0.0001.

For “GGAGUGGAUACUAUACAACCUACUAGGAGA [g6:g26:cont:t1A]”, the “pre-steady-state target cleavage rate” value [2] was 0.00291 ± 0.0023.

In the case of GGAGACCUAUGUUAUACAACCUACUACCUCA, the “pre-steady-state target cleavage rate” value [2] is reported as 0.0122 ± 0.0063.

With GGAGACCGUACUAUACAACCUACUACCUCA the “pre-steady-state target cleavage rate” value [2] was 0.156 ± 0.049.

For GGAGACGAAACUAUACAACCAACUACCUCA, the “pre-steady-state target cleavage rate” value [2] was 0.0068 ± 0.0036.

For GGAGUGGAUACUAUACAACCUAGUAGCUCA, the “pre-steady-state target cleavage rate” value [2] was 0.00485 ± 0.0018.

For GGAGUGGAUACUAUACAACCAACUUCCUCA, the “pre-steady-state target cleavage rate” value [2] was 0.00287 ± 0.0019.

For GGAGACCUAUGAUAACAACCUACUAGCACA, the “pre-steady-state target cleavage rate” value [2] was less than 0.0001.

GGAGACCUAUCUUAUACAACCUACUACCUCA was tested, and the “pre-steady-state target cleavage rate” value [2] was 0.0118 ± 0.0052.

GGAGAGGAUACUAUACGAACCUACUACCUCA was tested, and the “pre-steady-state target cleavage rate” value [2] was 0.0069 ± 0.0052.

With GGAGUGGAUACUAUACAACCUCACUACCUCA the “pre-steady-state target cleavage rate” value [2] was 0.00417 ± 0.0022.

GGAGAGGAUACUAUACAACCUUCUUCCUCA was tested, and the “pre-steady-state target cleavage rate” value [2] was 0.00382 ± 0.0025.

GGAGAGGAUACUAUACAACCUUCUAGCUCA was tested, and the “pre-steady-state target cleavage rate” value [2] was 0.00404 ± 0.0021.

GGAGAGGAUACUAUACAACCUAGUUCCUCA was tested, and the “pre-steady-state target cleavage rate” value [2] was 0.00396 ± 0.0022.

For GGAGACCAUACUAUACACCUACUACCUCA, the “pre-steady-state target cleavage rate” value [2] was 0.00694 ± 0.0042.

GGAGACGAUACUAUACAACCUACUCACCUCA was tested, and the “pre-steady-state target cleavage rate” value [2] was 0.00418 ± 0.0019.

For GGAGACCAUACUAUACACACCUACUACCUCA, the “pre-steady-state target cleavage rate” value [2] was 0.00511 ± 0.0031.

For GGAGACGAUACUAUACAUCCUACUACCUGA, the “pre-steady-state target cleavage rate” value [2] was 0.00464 ± 0.0014.

GGAGACCAAACUAAACAACCUACUACCUCA was tested, and the “pre-steady-state target cleavage rate” value [2] was 0.00793 ± 0.0036.

For GGAGUGGAUACUAUACAACCUAGUACCUGA, the “pre-steady-state target cleavage rate” value [2] was 0.00271 ± 0.001.

GGAGAGGAUACUAUACAACCUUGAACCUCA was tested, and the “pre-steady-state target cleavage rate” value [2] was 0.00408 ± 0.004.

For GGAGAGCAUACUAUACAACCUACUACCACA, the “pre-steady-state target cleavage rate” value [2] was 0.00318 ± 0.0021.

GGAGACCUAUCAUAACAACCUACUACCUCA was tested, and the “pre-steady-state target cleavage rate” value [2] was 0.00531 ± 0.0037.

For GGAGACCUAUGAUAUCAACCAAGUACCUCA, the “pre-steady-state target cleavage rate” value [2] was less than 0.0001.

GGAGAGGAUACUAUACAACCUACUUCGUCA was tested, and the “pre-steady-state target cleavage rate” value [2] was 0.00697 ± 0.0031.

With GGAGAGGAUACUAGUACAACCUACUACCUCA the “pre-steady-state target cleavage rate” value [2] was 0.0114 ± 0.0064.

GGAGAGGAUACUAUACAACCUACAACGUCA was tested, and the “pre-steady-state target cleavage rate” value [2] was 0.00371 ± 0.0017.

With GGAGUCCAUACUAUACAACCUACUACCUCA the “pre-steady-state target cleavage rate” value [2] was 0.0575 ± 0.019.

With GGAGUGGAUACUAUACAACCUACAAGCUCA the “pre-steady-state target cleavage rate” value [2] was 0.00192 ± 0.0017.

In the case of GGAGACCAUACUAUACAGACCUACUACCUCA, the “pre-steady-state target cleavage rate” value [2] is reported as 0.0137 ± 0.0061.

In the case of GGAGUGGAUACUAUUCAACCUUCUACCUCA, the “pre-steady-state target cleavage rate” value [2] is reported as 0.00433 ± 0.0025.

In the case of “GGAGACGAUACUAUACAACCUACUAGGAGA [g6:g24:cont:t1A]”, the “pre-steady-state target cleavage rate” value [2] is reported as 0.00317 ± 0.0021.

“GGAGACCAUACUAUACAACCUACAUGGAGA [g8:g23:cont:t1A]” was tested, and the “pre-steady-state target cleavage rate” value [2] was 0.00382 ± 0.0038.

For GGAGAGGAUACUAUACAACCUACAACCUGA, the “pre-steady-state target cleavage rate” value [2] was 0.00332 ± 0.0014.

With UCCUGGAUCAGCUUGGAUACUAUUUAGUUA the “pre-steady-state target cleavage rate” value [3] was 0.0383 ± 0.01.
